Compounds without any hit were thinned out: in the full panel of roughly 83,000, 20% have a hit.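 A percent growth of 40 corresponds to 60% growth inhibition; 0 means no net growth; -100 means all cells died. Active threshold: below 10.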 Active and inactive are the calls of the source.
How the values were obtained:
Test in all cases: NCI-60 one-dose screen, 48 h (100 = growth as untreated, 0 = no growth, -100 = all killed)
Conditions in all cases: 10 µM unless noted
[1] = tested on: NCI-H23 lung
[2] = tested on: NCI-H226 lung
[3] = tested on: NCI-H322M lung
[4] = tested on: HOP-62 NSCLC
[5] = tested on: NCI-H460 lung
[6] = tested on: HOP-92 NSCLC
[7] = tested on: A549/ATCC NSCLC
[8] = tested on: 786-0 renal
[9] = tested on: COLO 205 colon
[10] = tested on: DU-145 prostate
[11] = tested on: K-562 leukemia
[12] = tested on: MALME-3M melanoma
[13] = tested on: MDA-MB-231 breast
[14] = tested on: SF-268 CNS
[15] = tested on: SF-295 CNS
[16] = tested on: SF-539 CNS
[17] = tested on: UACC-257 melanoma
[18] = tested on: M14 melanoma
[19] = tested on: RXF 393 renal
[20] = tested on: NCI-H522 lung

Measured: growth

N=C(N)c1ccc(-c2ccc(-c3cncc4ccccc34)s2)cc1F
active: [1] -67.9% | [2] -64% | [3] -67.6% | [4] -83.3% | [5] -72.4% | [6] -87.1% | [7] -76.8% | [8] -91.2% | [9] -85.6% | [10] -91% | [11] -50.6% | [12] -81% | [13] -85.2% | [14] -74.4% | [15] -95.1% | [16] -97.7%
inactive: [17] 111% | [18] 96.3%

C=C1CC2(OC1=O)C(=O)N(CCCN1C(=O)C3(CC(=C)C(=O)O3)c3ccccc31)c1ccccc12 (stereo not given)
active: [6] -27% | [9] -58.8% | [11] 5.21% | [12] -48.5% | [13] -29.2% | [19] -61.1% | [16] 9.24%
inactive: [1] 57.6% | [2] 78.7% | [3] 86.1% | [4] 98.2% | [5] 44.3% | [7] 83.1% | [8] 20.1% | [10] 37.4% | [14] 70.6% | [15] 82.1% | [17] 30.4% | [18] 19.1%

O=C(Nc1ccncc1)C(=O)c1cn(S(=O)(=O)c2ccccc2F)c2ccccc12
active: [16] 6.94%
inactive: [1] 25.9% | [2] 56.8% | [3] 97.2% | [4] 38.4% | [5] 75.8% | [6] 24.6% | [7] 71.8% | [8] 36.9% | [9] 103% | [10] 24.9% | [11] 22.8% | [12] 41.2% | [13] 39.9% | [19] 28.6% | [14] 42.2% | [15] 22.5% | [17] 63.1% | [18] 14.8%

CN1CCN(Cc2ccc(NC(=O)c3cncc(C#Cc4cnc(N)c5ccncc45)c3)cc2C(F)(F)F)CC1
inactive: [1] 15.4% | [3] 20.4% | [20] 24.4% | [7] 26.4% | [8] 35.3% | [10] 22.2% | [14] 24.5% | [15] 20.8% | [17] 23.8%
active: [2] -12.8% | [5] 8.86% | [6] -22.5% | [9] -16.1% | [11] -16.8% | [12] -44.5% | [13] -33.7% | [19] -30.1% | [16] -20.6% | [18] 2.43%

CCCCCc1cc[n+](CC(=O)c2ccc([N+](=O)[O-])cc2)cc1
active: [9] -5.18%
inactive: [1] 69.6% | [2] 96.5% | [3] 107% | [5] 49.6% | [6] 51.7% | [20] 45.7% | [7] 78.9% | [8] 96.5% | [10] 79.2% | [11] 34.7% | [12] 85.2% | [13] 70% | [19] 97.6% | [14] 87.3% | [15] 95.2% | [16] 96.9% | [17] 35.6%

CCOC(=O)CN1/C(=N/c2sc3c(c2C(=O)OCC)CCN(C(=O)OCC)C3)SC(=O)/C1=C\C(=O)OC
inactive: [1] 95.8% | [2] 92.2% | [3] 98.4% | [4] 92.4% | [5] 99.9% | [6] 74.5% | [7] 90.4% | [9] 101% | [10] 104% | [11] 64.2% | [12] 101% | [13] 89.2% | [19] 90.9% | [14] 90.8% | [15] 98% | [16] 93.9% | [17] 92.8% | [18] 95%

COc1ccc(CCNC2=CC(=O)CCC2)cc1OC
inactive: [1] 92.5% | [2] 95% | [3] 110% | [5] 111% | [6] 92.8% | [20] 102% | [7] 105% | [8] 107% | [9] 103% | [10] 124% | [11] 95.3% | [12] 92.2% | [13] 104% | [19] 119% | [14] 104% | [15] 104% | [16] 106% | [17] 117% | [18] 104%

CCN(CC)c1ccc(C(=N)c2ccc(N(CC)CC)cc2)cc1
inactive: [3] 16.2%
active: [1] -52.9% | [2] -33.5% | [5] -44.5% | [6] -30.6% | [20] -62.4% | [7] 6.12% | [8] -55.2% | [9] -96.6% | [11] -4.1% | [12] -32.6% | [13] -63.3% | [19] -31.5% | [15] -54.7% | [16] -68.7% | [17] -39.6% | [18] -93.1%

Cc1nc2c3c(ncn2n1)Oc1c(c(=O)[nH]c2ccccc12)C3c1ccc(Cl)cc1 (stereo not given)
inactive: [1] 103% | [2] 98% | [3] 100% | [4] 87.3% | [5] 101% | [6] 74.2% | [7] 97.4% | [9] 107% | [10] 112% | [11] 94.3% | [12] 105% | [13] 87.9% | [19] 113% | [14] 85.7% | [15] 96.2% | [16] 93.4% | [17] 105% | [18] 105%

CCN(CC)CCOc1ccc(/C(=C(/C)c2ccccc2)c2ccc(OC(C)=O)cc2)cc1
inactive: [1] 95.7% | [2] 105% | [3] 100% | [5] 107% | [6] 81% | [20] 102% | [7] 117% | [8] 98.6% | [9] 113% | [10] 105% | [11] 87.2% | [12] 99.1% | [13] 108% | [19] 100% | [14] 93.2% | [15] 103% | [16] 101% | [17] 120% | [18] 98.3%

CC(C)NCCCNC1=C(Cl)C(=O)c2ccccc2C1=O
active: [11] -41.9% | [12] -78% | [17] 3.04%
inactive: [1] 16.3% | [2] 93.1% | [3] 105% | [5] 87.2% | [6] 110% | [20] 91.9% | [7] 81.7% | [8] 113% | [9] 95.4% | [10] 47.8% | [13] 76.3% | [19] 119% | [14] 91.5% | [15] 57.4% | [16] 119% | [18] 74.3%

COc1ccncc1S(=O)(=O)NC(=O)Nc1ccc(Cl)c(Cl)c1
inactive: [1] 89% | [2] 92.5% | [3] 95% | [5] 104% | [6] 80.7% | [20] 82.5% | [7] 44.5% | [8] 94.2% | [9] 105% | [10] 109% | [11] 77.5% | [12] 90.1% | [13] 100% | [19] 79.3% | [14] 91% | [15] 85.4% | [16] 107%
active: [17] -32.8%

O=[N+]([O-])c1cnc(Sc2ccncn2)s1
inactive: [1] 77% | [2] 110% | [3] 99.1% | [5] 97.3% | [7] 95.9% | [8] 93.1% | [13] 75.4% | [14] 35.7% | [15] 102% | [16] 91.1%
active: [6] -64.9% | [20] -79.1% | [9] -77.4% | [10] -21.5% | [11] -44.4% | [12] -63.5% | [17] -18.7% | [18] 6.85%

O=C(O)/C=C/C(=O)c1ccc(Cl)cc1
inactive: [1] 116% | [2] 113% | [3] 104% | [5] 112% | [6] 119% | [8] 105% | [9] 120% | [10] 109% | [12] 110% | [13] 122% | [19] 125% | [14] 96.6% | [15] 123% | [16] 107% | [17] 93.2% | [18] 101%

COc1cc(/C=C/C(=O)c2c(C)nc3ccccc3c2C)ccc1OCCCCOc1cc2c(cc1OC)C(=O)N1CCC[C@H]1C=N2
active: [1] -34.9% | [2] -80.9% | [3] -62.7% | [5] -93.3% | [6] -49.1% | [20] -32.2% | [7] -52.6% | [8] -88.1% | [9] -100% | [10] -100% | [11] -55.5% | [12] -81.3% | [13] -65.9% | [19] -92.6% | [14] -35.6% | [15] -48.9% | [16] -90.6% | [17] -88%

CCO/C=N/C1=C(C#N)C(c2ccc(Cl)cc2)c2c(c3ccccc3n(C)c2=O)O1 (stereo not given)
inactive: [1] 80.3% | [2] 91.3% | [3] 85.9% | [5] 79.9% | [6] 79.2% | [20] 58.7% | [7] 63.4% | [9] 71.5% | [10] 95.1% | [11] 19.6% | [12] 55.7% | [13] 51.2% | [19] 56.8% | [14] 80% | [15] 57.3% | [16] 72.2% | [17] 90.3% | [18] 57.2%

COC(=O)c1nc(-c2ccccc2)oc1S(=O)(=O)N1CCN(c2cccc(Cl)c2)CC1
inactive: [1] 97.4% | [2] 93.9% | [3] 86.7% | [5] 82.2% | [6] 48.2% | [20] 53.9% | [7] 88.7% | [8] 57% | [9] 82.5% | [10] 92.7% | [11] 38.8% | [12] 100% | [13] 73.5% | [19] 84% | [14] 80.7% | [15] 90.8% | [16] 105% | [17] 80.2% | [18] 86.9%

— PubChem BioAssay (NCI)
